{"source": "PubChem BioAssay AID624173", "about": "(National Center for Advancing Translational Sciences (NCATS), 2012)", "note": "About 490 (0.12%) of roughly 410,000 compounds were called active. Another 1% or so got no clear call; they are omitted. Calls follow the shape of the dose curve; as a rule, active = well fitted inhibition curve with a large enough effect; inconclusive = small, poorly fitted or top-dose-only effect; inactive = flat fitted curve, though single readings scatter. Many of the other results were omitted from the sample, so actives are more common in it than they were. % is scaled to controls: 0 for no effect and ±100 for the full control effect; potency is read from the fitted curve at half-maximal effect.", "data": [{"biological_target": "pyruvate kinase (Trypanosoma brucei) (UniProt Q57TT1)", "experiment": "qHTS of Trypanosoma Brucei Inhibitors; also: nearly all actives have a fitted effect of over 50% in size", "conditions": "TbPYK enzyme, Kinase-Glo Plus ATP luminescence, 45 min; series mostly up to 76.8 µM; activity, negative = inhibition: at the top concentration", "from_the_text": "Members of the Trypanosomatidae family of parasitic protozoans cause a spectrum of diseases throughout the tropical and subtropical world. Sleeping sickness, caused by two subspecies of Trypanosoma brucei, is endemic to areas of sub-Saharan Africa, while Chagas' disease, a manifestation of Trypanosoma cruzi infection, is prevalent throughout Central and South America. In addition, many species of Leishmania are responsible for a range of cutaneous and visceral diseases, causing ulcers, destructive lesions and kalaazar, a lethal infection of the viscera. These diseases cause severe public health and economic burdens on populations that are often already caught in a tragic cycle of poverty, poor nutrition and disease. Collectively, parasites of the trypanosomatid family infect 30 million people worldwide (~500 million live in endemic areas), and account for ~130K deaths annually. Existing treatments have developed little in the past 50 years, and suffer from toxicity, poor efficacy and resistance; the goal of this project is to develop lead drugs that will be suitable for entry into pre-clinical trials.\nGlycolysis in axenically cultured T. cruzi, representing the intracellular pathogenic stage, is also essential for these parasites. {Engel, 1987} This project aims to discover and optimize selective inhibitors of the glycolytic enzyme pyruvate kinase (PYK) from Trypanosoma brucei, the parasite that causes sleeping sickness. […] Trypanosomatid PYKs show significant differences from their human counterparts including only 47-50% sequence identity and different allosteric and activation properties.{Callens, 1992} To this end, a qHTS was done against the MLSMR to discover inhibitors.\nNIH Molecular Libraries Probe Production Network [MLPCN]\nNIH Chemical Genomics Center [NCGC]\nPI Name: Malcolm Walkinshaw, University of Edinburgh\n2 uL of TbPYK/substrate buffer (columns 1-3, 5-48) are dispensed into Greiner white solid bottom 1536-well assay plates; column 4 receives only TEA buffer as 0x TbPYK controls. Compounds are then transferred via Kalypsys pin tool equipped with 1536-pin array (10 nL slotted pins, V&P Scientific, San Diego, CA). Following addition of compound, 2 uL of ADP (130 uM final concentration, all columns) is added to initiate the reaction. The plates are then incubated at room temperature for 45 minutes. Kinase-Glo Plus reagent is added (3 uL) and plates incubated for 10 minutes, before being transferred to a ViewLux high-throughput CCD imager (PerkinElmer) wherein single end-point measurements of luminescence are acquired using a clear filter. All reagents are diluted in an assay buffer consisting of 50 mM TEA (pH 7.2), 100 mM KCl, 10 mM MgCl2, 0.05% BSA and 0.01% Tween-20.\nAll screening operations will be performed on a fully integrated robotic system (Kalypsys, San Diego, CA) containing one RX-130 and two RX-90 anthropomorphic robotic arms (Staeubli, Duncan, SC). Library plates will be screened starting from the lowest and proceeding to the highest concentration. Vehicle-only plates, with DMSO being pin-transferred to columns 5-48, will be inserted uniformly at the beginning and the end of each library in order to monitor and record any shifts in the background, which can be affected by reagent dispensers or loss in enzyme activity over time. Screening data will be corrected, normalized, and concentration-effect relationships will be derived by using publicly-available curve fitting algorithms developed in-house (http://ncgc.nih.gov/pub/openhts).", "values": [{"smiles": "COc1ccc(NC(=O)N2CC3(CCN(C(=O)c4cccn4C)CC3)C2)cc1", "activity, negative = inhibition": "5.66% (inactive)"}, {"smiles": "Cc1c(Cl)cccc1NC(=O)N1CCN(C(=O)c2nsc3ccccc23)CC1", "activity, negative = inhibition": "10.2% [at 15.4 µM] (inactive)"}, {"smiles": "O=C(c1csnn1)N1CCC[C@@]2(CCN(Cc3nccs3)C2)C1", "activity, negative = inhibition": "-6.04% (inactive)"}, {"smiles": "O=c1c(-c2ccc(F)c(F)c2)nc2cncnc2n1-c1ccccc1", "activity, negative = inhibition": "-7.65% (inactive)"}, {"smiles": "Cc1ccc(C(=O)NCCc2nnc(SCC(=O)Nc3cccc(C(=O)O)c3)n2C)cc1", "activity, negative = inhibition": "1.34% (inactive)"}, {"smiles": "COC(=O)N1CCC[C@@]2(CCN(C(=O)NC(C)C)C2)C1", "activity, negative = inhibition": "-9.35% (inactive)"}, {"smiles": "CN1CCC2(CC1)CCN(S(=O)(=O)c1ccccc1)CC2", "activity, negative = inhibition": "2.49% (inactive)"}, {"smiles": "O=C(Nc1cccc(F)c1)N1CC[C@@]2(CCCN(C(=O)Oc3ccccc3)C2)C1", "activity, negative = inhibition": "-0.503% (inactive)"}, {"smiles": "O=C(c1cccc(F)c1)N1CCC2(CC1)CCN(c1ccccc1)CC2", "activity, negative = inhibition": "5.12% (inactive)"}, {"smiles": "C/C=C/C=N/NC(=O)c1ccncc1", "activity, negative = inhibition": "6.94% (inactive)"}, {"smiles": "O=C1C=CC(=O)N1c1ccc(N2CCCCC2)cc1", "Potency": "10 µM (active)"}, {"smiles": "O=C1C(c2[nH]c3ccccc3c2O)=Nc2ccccc21", "activity, negative = inhibition": "3.08% (inactive)"}, {"smiles": "CC(=O)OC[C@H]1O[C@@H](O[C@H]2[C@H](O)[C@@H](OC(=O)c3ccccc3C(=O)O)[C@H](O)O[C@@H]2COC(C)=O)[C@H](O)[C@@H](OC(=O)c2ccccc2C(=O)O)[C@@H]1O", "activity, negative = inhibition": "0.513% (inactive)"}, {"smiles": "C[N+](C)(CCOc1ccccc1)Cc1cccs1", "note": "(tested in a mixture with another compound)", "activity, negative = inhibition": "3.32% (inactive)"}, {"smiles": "CC(C)CC1C(=O)N2CCCC2C2(O)OC(NC(=O)C3CC4c5cccc6[nH]cc(c56)CC4N(C)C3)(C(C)C)C(=O)N12", "note": "(stereo unspecified)", "activity, negative = inhibition": "1.74% (inactive)"}, {"smiles": "NNc1nnc(NN)c2ccccc12", "activity, negative = inhibition": "-2.4% (inactive)"}, {"smiles": "O=S(=O)(O)C(F)(F)C(F)(F)C(F)(F)C(F)(F)F", "activity, negative = inhibition": "6.2% [at 157 µM] (inactive)"}, {"smiles": "Cc1ccc(S(=O)(=O)NC(=O)NN2C[C@H]3CCC[C@@H]3C2)cc1", "activity, negative = inhibition": "1.84% [at 33.2 µM] (inactive)"}, {"smiles": "Cn1c(=O)c(-c2ccccc2)nc2cnc(N3CCNCC3)nc21", "activity, negative = inhibition": "0% (inactive)"}, {"smiles": "NCCCCC(N)C(=O)O", "note": "(stereo unspecified)", "activity, negative = inhibition": "-0.921% (inactive)"}, {"smiles": "C[C@]12CCC3[C@@H](CCC4=CC(=O)CC[C@@]43C)C1CCC2OC(=O)CCc1ccccc1", "note": "(stereo partly specified)", "activity, negative = inhibition": "-5.47% [at 157 µM] (inactive)"}, {"smiles": "CCNc1ncc2ncc(=O)n(CCc3ccccc3)c2n1", "activity, negative = inhibition": "0% (inactive)"}, {"smiles": "CC(O)COc1ccccc1", "note": "(stereo unspecified)", "activity, negative = inhibition": "3.14% (inactive)"}, {"smiles": "Cc1nnc(SCC(=O)NNC(=O)c2ccc(Cl)cc2)n1CC1CCCO1", "note": "(stereo unspecified)", "activity, negative = inhibition": "-19.4% (inactive)"}, {"smiles": "C[C@@H]1C[C@H]2[C@@H]3C[C@H](F)C4=CC(=O)C=C[C@@]4(C)[C@]3(F)[C@H](O)C[C@]2(C)[C@@]1(O)C(=O)CO", "activity, negative = inhibition": "8.35% [at 33.2 µM] (inactive)"}, {"smiles": "CCC[C@H]1C(=O)N2C(N(C)C)=Nc3ccc(C)cc3N2C1=O", "activity, negative = inhibition": "0.389% [at 33.2 µM] (inactive)"}, {"smiles": "OCC(CO)NC1C[C@](O)(CO)[C@@H](O)[C@H](O)[C@H]1O", "note": "(stereo partly specified)", "activity, negative = inhibition": "-1.52% (inactive)"}, {"smiles": "CCCCCCCCCc1ccc(OCCOCCOCCOCCOCCOCCOCCOCCOCCO)cc1", "activity, negative = inhibition": "-7.24% (inactive)"}, {"smiles": "C[C@H]1C[C@H]2[C@@H]3CCC4=CC(=O)C=C[C@]4(C)[C@@H]3C(=O)C[C@]2(C)[C@@]1(O)C(=O)CO", "activity, negative = inhibition": "-4.12% (inactive)"}, {"smiles": "COc1ccc(NC(=O)N2CC3(CCN(C(C)=O)CC3)C2)cc1", "activity, negative = inhibition": "-5.45% (inactive)"}, {"smiles": "O=c1c(-c2ccc(F)cc2)nc2cnc(N3CCOCC3)nc2n1-c1ccccc1", "activity, negative = inhibition": "-2.78% (inactive)"}, {"smiles": "CCOc1cc(C)ccc1OCc1nnc(SCC(=O)Nc2cccc(C(=O)O)c2)n1-c1ccccc1", "activity, negative = inhibition": "-8.24% (inactive)"}, {"smiles": "O=C(c1ccco1)N1CCC[C@@]2(CCN(c3ccccc3)C2)C1", "activity, negative = inhibition": "9.42% (inactive)"}, {"smiles": "Cc1cccc(C)c1NC(=O)NC1=CCCN1C", "activity, negative = inhibition": "8.65% (inactive)"}, {"smiles": "CC1N=C(N)OC1c1ccccc1", "note": "(stereo unspecified)", "activity, negative = inhibition": "0% [at 157 µM] (inactive)"}, {"smiles": "S=c1[nH]nc(-c2cc(-c3ccsc3)n[nH]2)n1-c1ccccc1", "Potency": "2.82 µM (active)"}, {"smiles": "COc1ccc(Cn2ccn(CC(=O)Nc3cc(C)ccc3C)c(=O)c2=O)cc1", "activity, negative = inhibition": "2.7% (inactive)"}, {"smiles": "CCCC[C@H]1C(=O)N(c2ccccc2)N(c2ccc(O)cc2)C1=O", "activity, negative = inhibition": "-5.82% [at 33.2 µM] (inactive)"}, {"smiles": "O=C(c1cnccn1)N1CCC[C@@]2(CCN(Cc3ccncc3)C2)C1", "activity, negative = inhibition": "-5.03% (inactive)"}, {"smiles": "CN1C(=O)C[C@H](c2ccccc2)C1=O", "activity, negative = inhibition": "-4.61% (inactive)"}, {"smiles": "COc1cccc(Cn2c(=O)c(C)nc3cnc(Oc4ccccc4)nc32)c1", "activity, negative = inhibition": "-10.8% (inactive)"}, {"smiles": "O=C1NC(=O)N(c2ccccc2)C(=O)/C1=C/c1ccc([N+](=O)[O-])s1", "Potency": "17.8 µM (active)"}, {"smiles": "O=C(Nc1cccc(F)c1)N1CC2(CCN(C(=O)c3csnn3)CC2)C1", "activity, negative = inhibition": "0.268% (inactive)"}, {"smiles": "COc1ccc(C(=O)N2CCC[C@@]3(CCN(C(=O)NC(C)C)C3)C2)cc1", "activity, negative = inhibition": "-4.71% (inactive)"}, {"smiles": "COc1ccc(C(=O)N2CCC3(CC2)CCN(c2ccccn2)CC3)cc1", "activity, negative = inhibition": "6.06% (inactive)"}, {"smiles": "COc1cc2c(cc1OC)[C@@H](Cc1cc(OC)c(OC)c(OC)c1)[N+](C)(CCCOC(=O)CC/C=C/CCC(=O)OCCC[N+]1(C)CCc3cc(OC)c(OC)cc3[C@H]1Cc1cc(OC)c(OC)c(OC)c1)CC2", "note": "(stereo partly specified)", "activity, negative = inhibition": "2.34% (inactive)"}, {"smiles": "COc1ccc(-n2c(C)csc2=S)cc1", "activity, negative = inhibition": "-1.59% (inactive)"}, {"smiles": "O=P(O)(O)OC[C@H](O)CO", "activity, negative = inhibition": "-9.47% (inactive)"}, {"smiles": "O=C(c1cc(C(F)(F)F)cc(C(F)(F)F)c1)N1CCC2(CCCN(c3ccccn3)C2)CC1", "activity, negative = inhibition": "4.85% (inactive)"}, {"smiles": "CCC(CCC(C)C1CCC2C3CC=C4CC(O)CC[C@@]4(C)C3CC[C@@]12C)C(C)C", "note": "(stereo partly specified)", "activity, negative = inhibition": "0% (inactive)"}, {"smiles": "N#Cc1ccc(CN2CCCC3(CCN(C(=O)c4ccco4)CC3)C2)cc1", "activity, negative = inhibition": "5.2% (inactive)"}]}]}
